Data published in PubChem BioAssay AID493011 (Sanford-Burnham Center for Chemical Genomics, 2011).
The campaign covered roughly 330,000 compounds. About 1,400 (0.42%) were called active.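 Rule for the calls: active = at least 40% inhibition at 20 µM here, with at most 30% in a related deaminase screen; inactive = the rest.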 The list comes from a sample in which actives are over-represented; it also holds similar structures and randomly drawn compounds.

target: DNA dC->dU-editing enzyme APOBEC-3A (Homo sapiens) (UniProt P31941); assay: APOBEC3A ssDNA deaminase inhibitors, primary screen, selectivity assay for APOBEC3G inhibitor project, biochemical, FAM/TAMRA oligo cleavage fluorescence (AID 493011); details: recombinant A3A, FAM/TAMRA ssDNA deamination fluorescence; at 20 µM; hits give high values;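 note: plate controls were A3A with DMSO for no effect and wells lacking A3A enzyme for full effect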
Sequence (P31941 whole entry, looked up): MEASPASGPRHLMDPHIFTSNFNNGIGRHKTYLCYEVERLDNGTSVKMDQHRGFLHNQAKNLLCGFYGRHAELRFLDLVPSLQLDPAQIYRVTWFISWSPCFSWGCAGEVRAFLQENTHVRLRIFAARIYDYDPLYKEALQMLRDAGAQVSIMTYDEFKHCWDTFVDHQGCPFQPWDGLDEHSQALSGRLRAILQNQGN

inhibition, active:
O=C(COC(=O)c1cnc(Cl)c(Cl)c1)NCc1ccco1 50.6%
CCNC(=O)COC(=O)CCNC(=O)c1cccc(C)c1 82.3%
C[N+](C)(CCCCCC[N+](C)(C)CCCN1C(=O)c2cccc3cccc(c23)C1=O)CCCN1C(=O)c2cccc3cccc(c23)C1=O 46%
CS(=O)(=O)c1ccc2c(c1)SC1=NC(=O)/C(=C/c3ccco3)C(=N)N12 41.6%
COCCCn1c(Cc2csc(Nc3cccc(Cl)c3)n2)nnc1SCC(=O)OC1CCCCC1 50.4%
CCCN1C2=C(C(=O)CCC2)C(c2ccc(O)c(Br)c2)C2=C1CCCC2=O 68.9%
COc1ccc(NC(=O)CN(C)C(=O)/C=C/c2cn(Cc3ccccc3)nc2-c2cccnc2)cc1 43.8%
C[N+](C)(C)CCNC(=O)c1cc[n+](Cc2ccccc2)c(/C=N/O)c1 77.9%
CSc1nnc(SCc2nc3sc(C(=O)O)c(C)c3c(=O)[nH]2)s1 65.8%
O=C(N/N=C\c1cccnc1)c1cc(-c2ccccc2)nc2c(Cl)cccc12 43.3%
CCN1C(=NCCc2cccnc2)N[C@@H](c2ccccc2)[C@H](C(=O)OC)[C@H]1C 68.2%
Cc1cc(/C=N/NC(=O)CC2(C)OCCO2)c(C)n1-c1ccc(Cl)c(Cl)c1 56.8%
CCN1C(=NCC(C)C)N[C@@H](CCc2ccccc2)[C@H](C(=O)NCC(C)C)[C@H]1C 53.8%
CC[n+]1c(C)n(-c2ccccc2)c2ccc(NC(C)=O)cc21 60%
N#Cc1ccsc1NC(=O)CN1CCN(S(=O)(=O)c2cc(Cl)ccc2Cl)CC1 40.6%
C[N+]1(CC(O)COc2ccccc2)CCN(C(=O)c2ccc([N+](=O)[O-])cc2)CC1 (stereo not drawn) 67.8%
N#Cc1ccccc1CN1C(=O)S/C(=C/c2cccn2-c2cccc(C(=O)O)c2)C1=O 74.4%
CCCCCCCC[n+]1cccc(C(=O)N2c3c(nc(N)[nH]c3=O)NC(C)C2C)c1 (stereo not drawn) 66.2%

inhibition, inactive:
Cc1ccc(COC(=O)CN2C(=O)NC3(CCCC3)C2=O)cc1 2.64%
Cc1c(NC(=O)C(C)Oc2cccc(Cl)c2)c(=O)n(-c2ccccc2)n1C (stereo not drawn) 2.72%
COc1ccc(CC(=O)N2N=C(C)CC2(O)C(F)(F)F)cc1 (stereo not drawn) -1.7%
COc1ccc(NC(=O)CSc2nc(C)cs2)cc1 3.79%
COc1cc(/C=N/NC(=S)Nc2cccnc2)cc(OC)c1O -4.38%
CCc1nnc(NC(=O)CCC(=O)N2CCN(c3cc(C)ccc3C)CC2)s1 -1.97%
COc1ccccc1N(C)S(=O)(=O)c1ccc(Cl)c(C(=O)N2CCC(C(N)=O)CC2)c1 1.46%
CCC(=O)Nc1ccc(Nc2nc(Cl)nc(Nc3ccc(NC(=O)CC)cc3)n2)cc1 -1.91%
CN1CCN(S(=O)(=O)c2cccc(C(=O)Nc3sccc3C#N)c2)CC1 0.346%
Cc1ccc(-c2ccc(=O)n(CC(=O)NCCCN3CCCCC3)n2)cc1 -1.5%
CCC(=O)N(CCc1ccccc1)Cc1cc2cc(C)ccc2[nH]c1=O -6.3%
CC(=O)c1ccc(N=C2SCCCN2C(=O)C2CCCCC2)cc1 4.36%
CCCCN(C(=O)c1ccc2ccccc2c1)c1c(N)n(CCCC)c(=O)[nH]c1=O -4.05%
O=[N+]([O-])c1ccc(N2CCN(CC(O)COc3ccccc3)CC2)cc1 (stereo not drawn) 0.14%
COc1cccc(NC(=O)CN(C)C(=O)/C=C/c2cc(OC)ccc2OC)c1 -6.53%
CC1=NN(C(=O)CCCc2ccccc2)C(O)(C(F)(F)F)C1 (stereo not drawn) -5.39%
CC[C@]12c3[nH]c4cc(CCC(=O)N(C)C)ccc4c3CCN1C(=O)[C@@H](CC(=O)NCc1ccco1)C[C@@H]2C(=O)N1CCN(C(=O)c2ccco2)CC1 2.69%
CCN(C(=O)COc1ccc(C(=O)c2ccccc2)cc1)c1ccccc1 -0.203%
CCCn1c(SCC(=O)N2CCc3ccccc32)nnc1-c1ccncc1 -1.68%
Cn1nnnc1NCc1ccc(Cl)c(Cl)c1 1.46%
Cc1ccc(/C=C/C(=O)OCC(=O)NCc2ccc(Cl)cc2)o1 1.93%
CC(=O)c1ccc(N2CCN(C(=O)c3ccc4nc[nH]c4c3)CC2)cc1 -2.31%
COc1ccccc1C(CNC(=O)c1cccc(S(=O)(=O)Nc2ccc(F)cc2)c1)N(C)C (stereo not drawn) -4.98%
CC(C)(CSc1nncn1/N=C/c1ccco1)NS(=O)(=O)c1ccc(Cl)cc1 5.18%
O=S(=O)(Nc1ccccc1N1CCOCC1)c1ccc(Cl)s1 2.47%
COc1ccc(-c2ocnc2C(=O)Nc2ccc3c(c2)CCC3)cc1 -0.367%
CCC(C)c1ccc(NC(=S)N2CCCC2)cc1 (stereo not drawn) -3.82%
COc1cc(NC(=S)N2CCCC(C)C2)c(OC)cc1Cl (stereo not drawn) -2.12%
Cc1sc(NC(=S)NC(=O)c2cccs2)nc1-c1ccc(CC(C)C)cc1 2.88%
Cc1cc(C)n2nc(C(=O)Oc3ccc4c(c3)OCO4)nc2n1 0.02%
COc1ccccc1CNC(=O)C1CCN(C(=O)[C@@H]2Cc3ccccc3CN2)CC1 -2.15%
COc1ccc(C(=O)NC2(C(F)(F)F)NC(=O)N(CCCc3ccccc3)C2=O)c(OC)c1OC (stereo not drawn) 1.49%
CCc1ccc(S(=O)(=O)Nc2cc3c(cc2N2CCCCC2)n(C)c(=O)c(=O)n3C)cc1 -6.54%
O=C(Nc1ccccc1N1CCOCC1)c1ccc(OCc2cscn2)cc1 3.65%
Cc1ccc(CSc2nsc(C)c2C#N)cc1 -2.03%
CC1CCN(S(=O)(=O)c2ccc(S(=O)(=O)NCc3ccco3)cc2)CC1 -4.88%
O=C(CCC1CCCCC1)Nc1cc(C(F)(F)F)ccc1N1CCOCC1 1.06%
COc1ccccc1N1CCN(C(=O)CCS(=O)(=O)c2ccc3c(c2)NC(=O)C(C)S3)CC1 (stereo not drawn) 0.853%
Cc1cccc(N2C(=O)N3[C@H](c4ccc(F)cc4)[C@@H]4C(=O)N(C5CCCCC5)C(=O)[C@@H]4[C@]3(Cc3ccccc3)C2=O)c1 0.21%
CCN1C(=NCCc2cccnc2)N[C@@H](c2ccccc2)C(C(=O)OC)=C1C 67.6%
CCN1C(=O)N[C@@H](c2ccccc2)[C@H](C(C)=O)[C@H]1C -2%
CC1=C(C(N)=O)C(c2sccc2C)n2nnnc2N1 (stereo not drawn) 0.148%
Cc1cc(Cl)ccc1C(=O)C1CCCN(C(=O)c2nonc2C)C1 (stereo not drawn) -5.04%
Cc1cc(=O)cc(C)n1-c1ccc(Cl)c(Cl)c1 1.75%
Cc1ccccc1-n1c(C)cc(/C=N/NC(=O)c2ccc(CN3CCOCC3)cc2)c1C 0.38%
CCOc1ccc(S(=O)(=O)Nc2ccncc2)c(C)c1C -0.833%
Cc1cccc(N2CCN(C(=O)COCc3cc(-c4ccc5c(c4)OCO5)on3)CC2)c1C -0.313%
O=C(COC(=O)c1ncc(Cl)c(Cl)c1Cl)NNC(=O)c1ccccc1 2.14%
CC1CN(C2CCN(C(=O)COc3ccccc3)CC2)CC(C)O1 (stereo not drawn) -6.23%
Cc1cn(C2OC[C@@H](O)[C@@H]2CO)c(=O)[nH]c1=O (stereo partly drawn) -1.23%
CCOc1cc(C)c(S(=O)(=O)NCc2ccccn2)cc1C -6.13%
CS(=O)(=O)NCc1ccc(C(=O)NCc2ccccc2)cc1 -3.29%
Cc1cc(C(=O)N/N=C/c2ccccn2)c2ccccc2n1 -3.08%
COc1ccc(S(=O)(=O)NCCCCOc2ccc(Cl)cc2)cc1 -0.023%
CN1CCN(c2ccc(S(=O)(=O)N3CCOCC3)cc2NC(=O)CCc2ccccc2)CC1 3.6%
CC1CCCCC1NC(=O)CSc1nnc(N)s1 (stereo not drawn) -0.077%
O=C(NC1CC1)C1CCCN(C(=O)NC2CCCCC2)C1 (stereo not drawn) -2.29%
CCOc1ccc(C(=O)NCC(=O)N2CCCCCCC2)cc1OCC -0.114%
CCOc1ccc(CNC(=O)C2CC(=O)N(C3CCCC3)C2)cc1OC (stereo not drawn) -5.29%
O=C(CN1CCN(S(=O)(=O)c2cc(Cl)ccc2Cl)CC1)c1ccc(O)c(O)c1 -5.68%
COc1ccc(C)cc1NC(=O)CN1c2cccc3cccc(c23)S1(=O)=O -2.73%
CN(C)S(=O)(=O)c1ccc(N2CCCC2)c(C(=O)Nc2cccc(F)c2)c1 -1.6%
COc1cccc([C@H](O)Cn2cc(-c3ccc(CON=C(C)C)cc3)nn2)c1 2.45%
COc1ccccc1CNC(=O)c1ccc(CS(=O)(=O)c2ccccc2)o1 3.87%
Fc1cc(Br)ccc1NC(=S)Nc1cccnc1 -0.709%
O=C(Oc1ccc(-c2nc(-c3ccccn3)no2)cc1)c1ccccc1 2.42%
Cc1ccc(N(Cc2ccccc2O)C(=O)c2ccccc2F)cc1 3.92%
O=C(CSc1ccc([N+](=O)[O-])cn1)Nc1ccc(N2CCOCC2)c(Cl)c1 -1.64%
CC[C@]1(C(=O)OC)[C@H]2C(=O)N(C)C(=O)[C@H]2[C@H]2CN(C)C(=NCc3ccccc3)N21 2.1%
CCOc1c(OC)cccc1C(=O)NCC1(c2ccccc2)CCCC1 -3.19%
O=C(NC1(C(F)(F)F)NC(=O)N(Cc2cccnc2)C1=O)c1ccccc1Cl (stereo not drawn) 0.863%
CC(=O)Nc1ccc(NC(=O)CSc2nnc(C3CC3)n2-c2ccccc2)cc1 10.5%
CC(C)CNC(=O)C(=O)NCc1ccccc1 6.28%
Cc1ccc(S(=O)(=O)N2CCCCC2)cc1C(=O)N(C)CC(=O)Nc1cccc(F)c1 4.08%
Cc1ccc(NC(=O)c2cc([N+](=O)[O-])ccc2Cl)c(O)c1 1.45%
